An excerpt weighted towards active compounds, which were near 19% of everything screened.
TDP1 cell CPT: qHTS for Inhibitors of human tyrosyl-DNA phosphodiesterase 1 (TDP1): qHTS in cells in presence of CPT. chicken DT40 Tdp1-/-;hTDP1 cells + 20 nM CPT, ATP luminescence, 48 h. 12% of 420,000 active. AID 686979, 2013. Potency, µM (titrated, usually from 46.2 µM), inactives show top-dose activity change, negative = growth inhibition, hits mostly inhibitors; further: nearly all actives have a fitted effect of over 55% in size
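Chicken DT40 Tdp1-/- cells complemented with human TDP1, 400 cells/well, exposed to compounds plus 20 nM camptothecin for at least 48 h at 37 C; viability read as ATP content by CellTiter-Glo luminescence.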
HT1080 IDH1KD tx: qHTS for induction of synthetic lethality in tumor cells producing 2HG: qHTS for the HT-1080-IDH1KD cell line | HT-1080 IDH1 knockdown viability, ATP luminescence, 48 h | Potency, µM (series often up to 46.1 µM), for inactives: at the highest dose activity, negative = toxicity, most hits filed as cytotoxic | 2% of 360,000 active;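 further: 0% = DMSO wells and -100% = cell-free medium wells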
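In this qHTS, HT-1080 cells depleted of IDH1 are exposed for 48 h at 37 °C to compound titrations. Toxicity is scored from CellTiter-Glo luminescence, with DMSO as full viability and medium alone as none.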
KB-3-1 cytotox: qHTS assay for MDR1-selective chemotherapeutics: Primary screen using the parental adenocarcinoma cell KB-3-1 | KB-3-1 viability, CellTiter-Glo ATP luminescence, 72 h | 1.4% of 400,000 active | AID 1347075, 2019 | Potency, µM (doses to about 46.1 µM), most hits filed as cytotoxic; further: nearly all actives have a fitted effect of over 60% in size
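Using CellTiter-Glo luminescence, growth of non-resistant KB-3-1 adenocarcinoma cells is assessed 72 h after pin-tool compound addition at 37 °C. Normalized responses across the concentration series yield fitted curves.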
KB-V1 cytotox: qHTS assay for MDR1-selective chemotherapeutics: Primary screen using the drug-selected MDR subline cells KB-V1; KB-V1 MDR cells viability, CellTiter-Glo, 72 h; Potency, µM (doses to about 46.1 µM), actives largely listed as cytotoxic; 3.4% of 400,000 active; further: nearly all actives have a fitted effect of over 60% in size
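Luminescent ATP read-out (CellTiter-Glo, 10 min) measures survival of drug-selected KB-V1 MDR cells after 72 h, 37 degrees C compound exposure. Medium: phenol-red-free DMEM, 10% FBS. Values from fitted concentration-response curves.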
HT1080-NT tox: qHTS for induction of synthetic lethality in tumor cells producing 2HG: qHTS for the HT-1080-NT fibrosarcoma cell line. HT-1080-NT fibrosarcoma viability, CellTiter-Glo ATP luminescence, 48 h. Potency, µM (series often up to 46.1 µM), for inactives: top-dose activity, negative = less viability, actives largely listed as cytotoxic. 1.6% of 360,000 active;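 further: NT is the 2HG producing partner of a matched IDH1 knockdown line; 0% = DMSO-treated cells and -100% = media-only wells without cells; nearly all actives have a fitted effect of over 55% in size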
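Viability of the 2HG-overproducing fibrosarcoma line after 48 hours of compound exposure at 37 degrees C was determined by luminescence with CellTiter-Glo, and concentration-effect curves were then fitted and categorized.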
DT40 TDP1 no CPT: qHTS for Inhibitors of human tyrosyl-DNA phosphodiesterase 1 (TDP1): qHTS in cells in absence of CPT. DT40 Tdp1-/- hTDP1 cells, no CPT, ATP luminescence, 48 h. Potency, µM (doses to about 46.2 µM), for the others: at the top dose activity change, negative = growth inhibition, hits mostly inhibitors. 15% of 420,000 active; further: nearly all actives have a fitted effect of over 55% in size
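No-CPT arm: Tdp1-/-;hTDP1 DT40 cells (400/well) plus compounds, incubated ≥48 hr at 37 °C. Readout CellTiter-Glo luminescence.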
* marks the source's active call; other numbers are inactive results; i = inactive; ? = inconclusive; / = no result given; [ ] = remark or other dose. The call rests on the fitted dose curve; in most records, active means well fitted curve in the direction sought with a large enough effect; inconclusive means small, poorly fitted or top-dose-only effect, or another doubt; inactive means no such curve, though single readings can be large; an effect the other way counts as inactive or inconclusive. Unless noted, on the % scale 0 is the no-effect control and ±100 the full control effect; potency means the concentration at half of the fitted maximal effect.

SMILES	TDP1 cell CPT	HT1080 IDH1KD tx	KB-3-1 cytotox	KB-V1 cytotox	HT1080-NT tox	DT40 TDP1 no CPT
Cc1nc([N+](=O)[O-])c(C(=O)OCc2ccccc2Br)n1C	-19%	-3%	?	21µM*	-10%	?
Cc1noc(/C=C/c2ccccn2)c1[N+](=O)[O-]	?	?	i	i	-15%	21µM*
CCCCCC(=O)Nc1ccc(N2CCN(CC)CC2)c(Cl)c1	35µM*	?	i	i	?	?
O=C(O)C1CCCCN1C(=O)c1ccc(S(=O)(=O)N2CCCC2)cc1 (stereo not given)	-1%	19%	i	i	15%	-18%
Oc1oc(C=Nc2ccc(F)cc2F)c2ccccc12	-20%	15%	i	i	21%	-25%
Cc1ccc(S(=O)(=O)N2C[C@@H](C)[C@]3(C2)[C@H](O)[C@H](OC(=O)Nc2cccs2)C[C@H]2C(=O)N(c4ccccc4)C(=O)[C@H]23)cc1	23µM*	?	i	i	?	16µM*
CCC(C)[C@H](NC(=O)[C@H](Cc1ccccc1)n1c(=O)[nH]c2ccccc2c1=O)C(=O)N1CCC[C@@H]1C(=O)O (stereo not given in full)	12%	4%	i	i	5%	3%
CC(=NC1CC1)c1c(-c2ccccc2)[nH]n(-c2nc3ccccc3s2)c1=O	?	9%	?	i	1%	22µM*
Cc1ccc(C2C=C(c3ccccc3)Nc3nc(NS(C)(=O)=O)nn32)cc1 (stereo not given)	3%	/	/	/	/	-2%
COc1ccc(NC(=O)C2CCCCN2S(=O)(=O)c2ccc(F)cc2)c(OC)c1 (stereo not given)	-22%	7%	i	5.8µM*	14%	-26%
O=C(NCc1nnc(SCC(=O)N2CCCC2)o1)c1ccc(F)cc1	8%	19%	i	i	2%	18%
CN(CC(=O)Nc1cccc(F)c1)C(=O)c1cccc(S(=O)(=O)N2CCN(c3ccc(F)cc3)CC2)c1	21µM*	?	?	i	-22%	21µM*
CCCCC1Cc2[nH]c(=S)[nH]c(=O)c2C(c2ccc(C(C)C)cc2)O1 (stereo not given)	16µM*	5%	i	i	21%	23µM*
Cc1cc(NC(=O)CCCn2ccc([N+](=O)[O-])n2)n(Cc2ccc(F)cc2)n1	-11%	1%	?	?	2%	-28%
CCc1nc2c(OCc3cccc(Cl)c3)cccn2c1N(C)C(=O)c1ccc(OC)cc1	?	-12%	i	?	-6%	16µM*
COc1ccc(OC)c(CCNC(=O)C2CCN(c3nnc(-n4cccc4)s3)CC2)c1	?	-4%	i	i	-11%	?
COc1ccccc1NC(=O)C1CCCCN1S(=O)(=O)c1ccc(F)cc1 (stereo not given)	-21%	1%	i	5.2µM*	-4%	?
NNC(=O)c1oc2nc(-c3ccco3)cc(-c3ccco3)c2c1N	?	-11%	i	i	-16%	?
CCN(CC)S(=O)(=O)c1ccc(C(C)NC(=O)C2CCCN2C(=O)c2cccs2)cc1 (stereo not given)	-9%	3%	i	i	0%	?
COc1ccc(-c2cc(=O)oc3cc(OCC(=O)NCCCn4ccnc4)ccc23)cc1	21µM*	-2%	i	?	0%	?
COC(=O)[C@]12CCCCC=C1N(CCc1ccc(OC)c(OC)c1)C(=O)[C@H](CC(=O)N1CCN(C(=O)c3ccco3)CC1)C2	?	-29%	i	?	-22%	?
